Among the test systems are DU-145 prostate; MALME-3M melanoma; MDA-MB-231 breast; RXF 393 renal; SF-268 CNS; SF-295 CNS; SF-539 CNS; UACC-257 melanoma; M14 melanoma; HCT-15 colon; HT29 colon; SNB-75 CNS; SNB-19 CNS; U251 CNS; PC-3 prostate; SK-MEL-5 melanoma; UACC-62 melanoma; LOX IMVI melanoma; SK-MEL-28 melanoma; K-562 leukemia.
Holding throughout (experiment): NCI-60 one-dose screen, 48 h (100 = growth as untreated, 0 = no growth, -100 = all killed)
Common to all, as to details: 10 µM unless noted

Molecules are shown by their SMILES. Compounds without any hit were thinned out: in the full panel of roughly 83,000, 20% have a hit.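 Percent growth is the endpoint: 0 to 100 indicates growth inhibition (40 means 60% inhibition), 0 means no net growth, and negative values indicate cell death.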 A number with no mark means an inactive call. Calls of active or inactive are those of the source. The calls were made as follows: active = growth percent below 10; inactive = the rest.

On to `N#Cc1cnn2c(-c3ccc(Cl)cc3)nc(NCCc3ccccc3)nc12`, for which the growth with DU-145 prostate is 99.5%; with MALME-3M melanoma, 111%; in the assay with MDA-MB-231 breast, 87.5%; in the assay with RXF 393 renal it was 116%; in the assay on SF-268 CNS it was 92.2%; in the assay on SF-295 CNS, 99.2%. The growth with SF-539 CNS was 98%; in the assay with UACC-257 melanoma it was 99.9%; with M14 melanoma, 95%; with HCT-15 colon it was 103%; with HT29 colon it was 80.7%; with SNB-75 CNS it was 78.8%. For the same compound, the growth with SNB-19 CNS was 100%; with U251 CNS it was 97%; with PC-3 prostate, 73.7%; in the assay with SK-MEL-5 melanoma it was 99.8%; with UACC-62 melanoma, 65.7%; in the assay with LOX IMVI melanoma it was 84.9%. For the same compound, the growth with SK-MEL-28 melanoma was 101%.
`Clc1ccc(-c2nc(NCCc3ccccc3)nc3c(NCCc4ccccc4)cnn23)cc1`: the growth in the assay with DU-145 prostate was 84.5%; in the assay with MALME-3M melanoma, 96.8%; in the assay on MDA-MB-231 breast it was 92.1%; in the assay with RXF 393 renal it was 94.7%; in the assay on SF-268 CNS it was 35.1%; in the assay with SF-295 CNS, 56.4%. Also, the growth in the assay on SF-539 CNS is 30.9%; with UACC-257 melanoma it was 71.5%; in the assay with M14 melanoma, 70%; in the assay with HCT-15 colon it was 72.9%; in the assay with SNB-75 CNS, 85.6%; in the assay with SNB-19 CNS, 85.6%. The growth was 48.4% with U251 CNS; 51.7% in the assay with PC-3 prostate; 94.2% in the assay with SK-MEL-5 melanoma; 73.2% in the assay with UACC-62 melanoma; 60.9% in the assay with LOX IMVI melanoma; 75.2% with SK-MEL-28 melanoma.
Regarding `Cc1cn(C2CCCCC2)c(=O)[nH]c1=O`, the growth was 163% in the assay with DU-145 prostate; 120% with MALME-3M melanoma; 103% with MDA-MB-231 breast; 113% with RXF 393 renal; 108% in the assay with SF-268 CNS; 111% in the assay with SF-295 CNS. Also, the growth in the assay with SF-539 CNS was 109%; in the assay with UACC-257 melanoma, 102%; in the assay with M14 melanoma, 106%; in the assay with HCT-15 colon, 99.2%; in the assay on HT29 colon it was 96%; with SNB-75 CNS, 94.4%. The growth with SNB-19 CNS was 114%; in the assay with U251 CNS it was 108%; in the assay with SK-MEL-5 melanoma, 105%; in the assay with UACC-62 melanoma, 109%; in the assay with LOX IMVI melanoma, 111%; with SK-MEL-28 melanoma, 109%.
With `CCOC(=O)c1cnn2c(-c3ccc(Cl)cc3)nc(NCc3ccccc3)nc12`, the growth was 44.6% in the assay on DU-145 prostate; 64.6% in the assay with MALME-3M melanoma; 77.5% in the assay with MDA-MB-231 breast; 40.7% with RXF 393 renal; 28.8% in the assay on SF-268 CNS; 58.9% in the assay with SF-295 CNS. For the same compound, the growth with SF-539 CNS was 10.7%; in the assay with UACC-257 melanoma it was 96.2%; in the assay with M14 melanoma, 86.8%; in the assay with HCT-15 colon, 47.7%; in the assay with HT29 colon it was 51%; in the assay with SNB-75 CNS, 70.3%. For the same compound, the growth is 63.5% with SNB-19 CNS; 32.2% with U251 CNS; 63% in the assay with PC-3 prostate; 86% with SK-MEL-5 melanoma; 63.4% with UACC-62 melanoma; 39.7% in the assay on LOX IMVI melanoma. The growth in the assay on SK-MEL-28 melanoma was 86.7%.
On to `O=[N+]([O-])c1ccc(-c2cc3c(Nc4ccc(OCc5cccc(Cl)c5)c(Cl)c4)ncnc3s2)cc1`, for which the growth in the assay with DU-145 prostate is 70.4%; in the assay on MALME-3M melanoma, 61.2%; in the assay with MDA-MB-231 breast, 81.6%; in the assay with RXF 393 renal it was 85.3%; with SF-268 CNS, 76.1%; in the assay on SF-295 CNS, 59.6%. In addition, the growth in the assay on SF-539 CNS was 84%; with UACC-257 melanoma, 58.6%; in the assay on M14 melanoma, 35.9%; with HCT-15 colon, 55.3%; in the assay with HT29 colon it was 47.3%; with SNB-75 CNS, 69.8%. The growth was 67.6% in the assay on SNB-19 CNS; 52.8% with U251 CNS; 48% with PC-3 prostate; 97.6% in the assay on SK-MEL-5 melanoma; 78.3% with UACC-62 melanoma; 66.4% with LOX IMVI melanoma. Further, the growth in the assay on SK-MEL-28 melanoma was 86.8%.
`COc1cc(C(=O)Nc2cc(O)c(CC=C(C)C)c(O)c2)cc2c1O[C@]1(C)CC[C@@H](O)C(C)(C)[C@H]1C2`: the growth with DU-145 prostate is 42%; in the assay with MALME-3M melanoma, 58.6%; with MDA-MB-231 breast, 24.1%; in the assay with RXF 393 renal, -18.5% (active); in the assay with SF-268 CNS, 39.5%; in the assay with SF-295 CNS it was -52.1% (active). Moreover, the growth with SF-539 CNS is -50.8% (active); with UACC-257 melanoma, 27.2%; with HCT-15 colon it was 13.3%; with HT29 colon, 1.4% (active); in the assay with SNB-75 CNS it was 17.9%; in the assay with SNB-19 CNS it was 53.4%. In addition, the growth in the assay with U251 CNS was 16.3%; in the assay on PC-3 prostate, 18.2%; in the assay with SK-MEL-5 melanoma, -23.5% (active); with UACC-62 melanoma it was 8.82% (active); with LOX IMVI melanoma, -12% (active); with SK-MEL-28 melanoma, 30%.
As to `O=c1[nH]c(NCc2nnnn2-c2ccc(Br)cc2)nc2sc3c(c12)CCCC3`, the growth in the assay on DU-145 prostate was 106%; in the assay on MALME-3M melanoma it was 112%; in the assay with MDA-MB-231 breast it was 92.4%; in the assay with RXF 393 renal it was 103%; in the assay with SF-268 CNS, 98.7%; in the assay with SF-295 CNS, 92.1%. Further, the growth is 95.9% in the assay with SF-539 CNS; 96% in the assay on UACC-257 melanoma; 98% in the assay with HCT-15 colon; 95.5% in the assay with HT29 colon; 93.2% with SNB-75 CNS; 96.1% in the assay with SNB-19 CNS. In addition, the growth in the assay with U251 CNS was 83.8%; in the assay on PC-3 prostate, 84.4%; in the assay with SK-MEL-5 melanoma it was 99.5%; with UACC-62 melanoma, 87.1%; with LOX IMVI melanoma, 95.8%; with SK-MEL-28 melanoma, 112%.
For `NC(=S)N/N=C/C(=O)O`, the growth in the assay with DU-145 prostate was 106%; in the assay on K-562 leukemia it was 32.7%; in the assay on MDA-MB-231 breast, 97.1%; in the assay on RXF 393 renal, 107%; in the assay with SF-268 CNS, 92.4%; in the assay on SF-295 CNS, 71.9%. Besides, the growth in the assay with SF-539 CNS was 104%; in the assay on UACC-257 melanoma it was 86.1%; in the assay on M14 melanoma, 93.9%; in the assay with HCT-15 colon, 93.7%; in the assay on HT29 colon, 80%; in the assay with SNB-75 CNS, 99.2%. Besides, the growth in the assay on SNB-19 CNS is 108%; in the assay on U251 CNS, 102%; in the assay on PC-3 prostate, 70%; in the assay with SK-MEL-5 melanoma, 103%; in the assay on UACC-62 melanoma it was 106%; with LOX IMVI melanoma it was 93.3%. Moreover, in the assay on SK-MEL-28 melanoma, the growth was 111%.

The record behind these values is PubChem BioAssay (NCI).
